Test results as given in PubChem BioAssay (NCI).
About 83,000 compounds went through this panel and 20% of them were active in at least one assay; those are over-represented in the sample as a whole.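 A percent growth of 40 corresponds to 60% growth inhibition; 0 means no net growth; -100 means all cells died. Active threshold: below 10.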 The source made the active and inactive calls.

system: NCI-H226 lung; test: NCI-60 one-dose screen, 48 h (100 = growth as untreated, 0 = no growth, -100 = all killed); conditions: 10 µM unless noted

SMILES	growth
C[PH+](c1nc2ccccc2nc1[PH+](C)C(C)(C)C)C(C)(C)C.C[PH+](c1nc2ccccc2nc1[PH+](C)C(C)(C)C)C(C)(C)C.[Au+].[Cl-] (centres undefined)	-60.4% (active)
CN(C)CCNC(=O)c1cc2c3cc(Cl)ccc3[nH]c2c2ncccc12	25% (inactive)
CNC(=O)c1ccccc1Oc1nc(Nc2cc(OC)c(OC)c(OC)c2)ncc1Br	21.8% (inactive)
O=C(c1ccccc1)c1ccc(C2CCCCC2)cc1	92.4% (inactive)
CCCCCCCC[C@@H]1N[C@@H](C(=O)OC)Cc2c1[nH]c1ccccc21	92.5% (inactive)
Cc1cc(N2CCCCC2)cc(C)c1-c1csc(NC(=O)c2ccncc2)n1	60.6% (inactive)
Cc1nc2sc(C(=O)Nc3ccc(Br)cc3)c(N)c2cc1C(O)c1ccccc1 (centres undefined)	68% (inactive)
CCN(CC)CC(O)COc1c(Br)c(Br)c(Br)c2c1OC(C)(C)C2 (centres undefined)	46.4% (inactive)
Cc1cccc(CNc2c3ccccc3nc3ccccc23)c1	40.6% (inactive)
Fc1cc2c(cc1Cl)N(c1ncnc3ccc(-c4ccc5n[nH]nc5c4)cc13)CC2	88.1% (inactive)
CC/C(=C(/c1ccc(Cl)cc1)c1ccc(OCCN(C)C)cc1)c1ccc(Cl)cc1	87.5% (inactive)
Cn1cc(-c2nonc2-c2cn(C)c3ccccc23)c2ccccc21	81% (inactive)
COC12C=C/C(=C(/C(=O)OCc3ccncc3)C(=O)CCCCCCCCC3(OC)C=C/C(=C(/C(=O)OCc4ccncc4)C(=O)CCCCCCCC1)O3)O2	-64.7% (active)
COc1cc2ncnc(Nc3ccc(F)c(Cl)c3)c2cc1OCC(=O)N1CCN(c2ccccc2)CC1	92.5% (inactive)
